Results on 60 compounds are retold here after PubChem BioAssay AID652126 (The Scripps Research Institute Molecular Screening Center, 2013).

Molecules are shown by their SMILES. Hit rate of the full screen: of about 370,000 compounds, about 3,700 (1%) were called active. The sample as a whole holds a higher share of actives than the screen did. Unmarked numbers belong to inactive results.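 How the source made its calls: active means activation above the mean over all tested compounds plus 3 SD (cut at about 0.9% in these data); inactive means the rest.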

In this assay the test system is Nuclear hormone receptor DAF-12 (Strongyloides stercoralis). Briefly: S. stercoralis DAF-12 nuclear receptor activators, primary screen, cell-based, luminescence, HEK293, GRIP1 co-expression, lit1-tk-luc (AID 652126).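 Further: 0% = DMSO-only wells and 100% = 3 µM delta7-dafachronic acid wells.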 The conditions noted are these: HEK293 ssDAF-12/GRIP1 lit1-tk-luc reporter, at 6.8 µM, hits give high values, % of 3 µM dafachronic acid response.
Take `Nn1c(SCC(=O)N2c3ccccc3Sc3ccccc32)nnc1-c1n[nH]c2c1CCC2`: the activation is -1.79%.

For `COCC(=O)N[C@@H]1C[C@@H]2O[C@@H](CO)CC[C@@H]2O[C@@H]1CCc1ccc(-c2ccccc2)cc1`, the activation is -1.17%.

For `O=C(O)C1C2C=CC(O2)C1C(=O)Nc1ccccn1` (stereo not given), the activation is -1.12%.

Consider `OC(c1ccccc1)c1nc(-c2cnc3ccccc3c2)cs1` (stereo not given), for which the activation was 1.25% (active).

For the compound `Cc1cc(Cl)ccc1NNC(=O)c1snnc1C`, the activation was 2.01% (active).

Consider `CCOC(=O)[C@]12CCCCC/C=C\1N(Cc1ccc(OC)cc1)C(=O)[C@H]2CC(=O)NCc1ccc(C)o1`, for which the activation is -1.69%.

Consider `CCCCNC(=O)C[C@H]1C(=O)N(Cc2ccc(OC)cc2)C2=CCCC[C@@]21C(=O)OCC`, for which the activation was -0.84%.

As for `COC(=O)C[C@@H]1C=C[C@@H](NS(=O)(=O)c2cccc(OC)c2)[C@@H](CO)O1`, the activation is -0.52%.

With `c1coc(CCNc2ncnc3ccc(-c4ccc5c(c4)OCO5)cc23)c1`, the activation is -0.09%.

Take `O=C(NCc1ccco1)C1CCCN(S(=O)(=O)c2ccc(Cl)s2)C1` (stereo not given): the activation is 0%.

Turning to `COC(=O)C[C@H]1CC[C@H]2[C@H](COc3ccc(NC(=O)C4CC4)cc3C(=O)N2C)O1`, the activation is -1.49%.

As for `O=c1c2cc([N+](=O)[O-])ccc2nc2n1CCC2`, the activation is -0.82%.

Consider `CCOc1ccc(NC(=O)c2ccc(NC(=O)COC(=O)c3ccc(NC(=O)CC#N)cc3)cc2)cc1`, for which the activation is 0.93% (active).

As for `Cc1ccc(C(=O)C2CCN(CC(=O)NCCC(C)C)CC2)cc1`, the activation is -1.67%.

Regarding `O=C(NCc1cccs1)C1CCCN(S(=O)(=O)c2ccc([N+](=O)[O-])cc2)C1` (stereo not given), the activation was -1.79%.

With `Cc1ccc(C(=O)NNc2ncnc3ccccc23)cc1`, the activation was 1.85% (active).

`COc1ccc(CN2C(=O)N3Cc4cc(OC)ccc4C3CS2(=O)=O)cc1` (stereo not given): the activation is -1.71%.

`C#CCN([C@H](C(=O)OC)C(C)CC)S(=O)(=O)c1ccccc1Br` (stereo not given in full): the activation is -1.85%.

Take `Cc1[nH]nc(-c2ccc(OCc3cnn(-c4ccccc4)c3)cc2O)c1Oc1ccc(Cl)cc1`: the activation was -0.99%.

`COc1ccc(Nc2cc(=O)n(-c3ccccc3)c3c2c(=O)n(C)c(=O)n3C)cc1`: the activation was -0.93%.

On to `Cc1ccc(NC(=O)C2(N3CCC3=O)CCCCC2)cc1`, for which the activation is -0.98%.

In the case of `CC(C)C(C#CC1CC1)N(Cc1ccc2c(c1)OCO2)C(N)=NC(=O)/C=C/c1cccc(C(F)(F)F)c1` (stereo not given), the activation was -1.84%.

Regarding `CC1CCN(c2ccc(S(=O)(=O)Nc3cc(C(=O)O)cc(C(=O)O)c3)cc2[N+](=O)[O-])CC1`, the activation is -1.44%.

Take `NS(=O)(=O)c1ccccc1NC(=O)c1c(O)c2ccccc2[nH]c1=O`: the activation was 1.94% (active).

Consider `Cc1nc2ccc(S(=O)(=O)NCC(=O)O)cc2s1`, for which the activation is -0.93%.

Consider `COc1ccccc1C(=O)NC1CCCCN(C(C)C)C1=O` (stereo not given), for which the activation was -0.64%.

For `COc1ccc(C(=O)O/N=C(\N)c2ccccn2)cc1[N+](=O)[O-]`, the activation was 1.15% (active).

Turning to `Cc1c(NC(=O)CN(C)CC(=O)Nc2ccc(F)c(F)c2F)c(=O)n(-c2ccccc2)n1C`, the activation was -0.43%.

Regarding `O=C(c1cc(C2CCCCN2S(=O)(=O)c2ccccc2)on1)N1CCOCC1` (stereo not given), the activation was -1.54%.

On to `O=S1(=O)c2c(cccc2N2CC[C@H](O)C2)O[C@@H]2CCN1C2`, for which the activation was -0.61%.

In the case of `CCc1ccc(NC(=O)CC2C(=O)NCCN2C(=S)Nc2ccccc2)cc1` (stereo not given), the activation is -1.42%.

As for `O=C(Nc1ccc(Cl)cc1)Nc1ccc(Oc2cccnc2)nc1`, the activation was -1.82%.

With `CC1CCCCC1NC(=O)c1cc(=O)[nH]c2ccccc12` (stereo not given), the activation was -0.66%.

With `C=CS(=O)(=O)N(Cc1nnn(Cc2ccccc2)c1Br)[C@H](C(=O)OC)C(C)C`, the activation was -1.75%.

As for `OCCC1CN(Cc2cnc(-c3ccccc3)s2)CCN1CCc1ccccc1` (stereo not given), the activation was -1.41%.

As for `CN(C)c1nc(N)nc(CSc2ccccn2)n1`, the activation is -1.25%.

With `CC(=O)Nc1ccc(S(=O)(=O)NC(C)C(=O)OCC(=O)NC2CCCC2)cc1` (stereo not given), the activation is -0.65%.

As to `COc1ccc(C(=O)NC2=NCCS2)c(OC)c1`, the activation was 1.63% (active).

In the case of `O=C(c1cn2ccccc2n1)N1CCc2c([nH]c3ccccc23)C1c1ccccn1` (stereo not given), the activation was 0.91% (active).

As for `Cc1cc(N=Nc2ccc3ccccc3c2)ccc1O`, the activation is 1.92% (active).

Consider `COc1ccc(NC2=CC(=S)NC(C)(C)C2)cc1`, for which the activation is -0.87%.

Regarding `CCOC(=O)c1c(/N=C/c2cc(C)ccc2O)sc2c1CCC2`, the activation is -1.3%.

Take `O=C(NCCC1=CCCCC1)C1CCN(S(=O)(=O)c2ccc(Cl)s2)CC1`: the activation is -0.79%.

For the compound `Nn1c(SCC(=O)Nc2ccc(S(N)(=O)=O)cc2)nnc1-c1n[nH]c2c1CCC2`, the activation is -0.68%.

Regarding `COc1ccc(Nc2nc(-c3ccccc3)cs2)cc1`, the activation was 4.09% (active).

With `CC(CCN1CCC(C(O)(c2ccccc2)c2ccccc2)CC1)Oc1ccc([N+](=O)[O-])cc1Cl` (stereo not given), the activation is -0.24%.

Consider `CCOC(=O)C1CCN(S(=O)(=O)c2ccc3c(c2)N(C(C)=O)CCO3)CC1`, for which the activation was -1.19%.

Regarding `CC(=O)OCCN1CCCC12CCC(c1ccccc1)CC2` (stereo not given), the activation is -0.84%.

With `Cc1ccc(NC(=O)CN2CCc3ccccc3C2)cc1C`, the activation is 1.3% (active).

Take `COC(=O)C1CN(Cc2ccc(F)cc2)CCS(=O)(=O)N1Cc1ccc(Cl)cc1` (stereo not given): the activation is -1.29%.

Consider `O=C(CSc1nnc(COc2ccccc2)n1-c1ccc(Cl)cc1)Nc1ccc2c(c1)OCO2`, for which the activation was -0.91%.

Take `CN(C)/C=C1\C=C(c2ccccc2)OC1=O`: the activation was -0.4%.

Turning to `N#Cc1c(NC(=O)C2CCCO2)sc2c1CCCCC2` (stereo not given), the activation was 2.81% (active).

Regarding `NNC(=O)C1CCCn2c1nc1sc3c(c1c2=O)CCCC3` (stereo not given), the activation is 1.14% (active).

With `O=C(CSc1nnc(-c2cccc(Cl)c2)n1Cc1ccco1)Nc1ccc(OCc2ccccc2)cc1`, the activation was -1.14%.

On to `Cc1ccc(CN2CCCCC(NC(=O)C3CCCCC3)C2=O)cc1` (stereo not given), for which the activation is -0.73%.

For the compound `O=C(O)c1cccc(N=NN2CCCCCC2)c1`, the activation was 1.23% (active).

With `CC(c1nnc(SCC(=O)Nc2sccc2C#N)n1-c1ccc(Cl)cc1)N(C)C` (stereo not given), the activation was -0.72%.

Consider `CCOc1ccc(-n2c(SCC(=O)Nc3cc(C)c(NC(=O)c4ccccc4)cc3OC)nnc2-c2cccs2)cc1`, for which the activation is -1.35%.

For the compound `COc1ccccc1NC(=O)c1c(Br)cnn1C`, the activation is -1.57%.
